# Compound activity (PubChem)
# FAK inh: FAK (human) kinase inhibition. biochemical FAK kinase activity assay. inhibition, %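 (tested at 7 µM)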. 97,000 compounds, 0.84% hits. Q05397; in the data active = inhibition above about 19%
# ERa coact inh: ER-alpha (human) coactivator binding inhibition | P03372 | TR-FRET ER-alpha LBD / SRC-1 peptide, estradiol-bound | inhibition, % at 25.6 µM | 86,000 compounds, 1.7% hits | AID 629; in the data active = inhibition above about 50%
# Target sequence (P03372 whole entry, looked up, the tested form may be a part): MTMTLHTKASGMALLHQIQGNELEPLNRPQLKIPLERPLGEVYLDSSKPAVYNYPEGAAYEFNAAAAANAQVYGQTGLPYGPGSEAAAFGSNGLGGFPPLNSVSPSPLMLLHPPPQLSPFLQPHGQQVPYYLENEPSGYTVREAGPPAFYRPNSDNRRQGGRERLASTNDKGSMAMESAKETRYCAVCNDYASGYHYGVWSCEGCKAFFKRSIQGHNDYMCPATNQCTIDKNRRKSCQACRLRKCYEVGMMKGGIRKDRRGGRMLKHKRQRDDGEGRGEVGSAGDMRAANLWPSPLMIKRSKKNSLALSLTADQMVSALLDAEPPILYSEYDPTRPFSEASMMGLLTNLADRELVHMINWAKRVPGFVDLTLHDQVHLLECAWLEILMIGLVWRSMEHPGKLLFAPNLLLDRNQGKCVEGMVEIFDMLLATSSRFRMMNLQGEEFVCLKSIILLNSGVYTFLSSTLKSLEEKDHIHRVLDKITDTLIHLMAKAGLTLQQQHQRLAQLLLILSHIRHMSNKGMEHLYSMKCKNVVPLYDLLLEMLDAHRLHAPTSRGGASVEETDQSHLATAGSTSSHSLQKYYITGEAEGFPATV
# ERa coact pot: enhances coactivator binding to human estrogen receptor alpha; TR-FRET ERalpha-LBD/SRC-Cy5 coactivator binding, 2 h; 100 = basal binding, no effect; coactivator binding (% of control), % at 25.6 µM; AID 639; 86,000 compounds, 1.3% hits; P03372; in the data active = activity above about 200%;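 note: binding measured in presence of low estradiol as agonist stimulus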
# ERb SRC1 inh: ER-beta (human) coactivator binding inhibition. Q92731. TR-FRET ER-beta LBD / SRC1-Cy5 peptide binding; receptor agonist-loaded with 1 µM estradiol. inhibition, % at 25.6 µM. 86,000 compounds, 1.3% hits;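 active = compounds whose percent inhibition of the receptor-coactivator binding signal exceeds about 50% in the single-dose screen, limit read from the data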
# Smad3 inh: blocks human Smad3 binding to FoxH1 peptide; AID 630; 88,000 compounds, 0.29% hits; TR-FRET Smad3/Dy647-FoxH1 peptide binding, europium anti-His; inhibition, % at 25 µM; P84022;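 active = compounds that reduce the energy-transfer binding signal between the protein and its labelled peptide by more than half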
# Hits are given with their value; 0 = inactive; - = no result shown; [ ] = another dose, or the depositor's remark. A selection: hits, their analogues and other compounds. The true share with any hit is near 3.3%.
SMILES,FAK inh,ERa coact inh,ERa coact pot,ERb SRC1 inh,Smad3 inh
CC1(C)Cc2ccccc2-c2nnnn21,0,0,0,97[fluorescence artefact?],0
CCCCNC(=O)c1onc(CSc2cccc3ccccc23)c1C(=O)O,0,-,-,-,-
C=CCSc1nc(N)c(C#N)c(-c2ccccc2)c1C#N,0,0,238[fluorescence artefact?],0,0
N[C@@H](CSc1nc2ccccn2c1[N+](=O)[O-])C(=O)O,-,-,-,-,0
COc1ccccc1NC(=O)C1=C(C)NC(SCC(=O)c2ccc(C)cc2)=C(C#N)C1c1ccco1 (stereo not given),0,0,203,0,0
Cn1c(=O)c2c(ncn2CC(O)CO)n(C)c1=O (stereo not given),-,0,0,0,0
CCn1c2ccccc2c2nnc(SCC(=O)Nc3ccc4c(c3)OCO4)nc21,0,50,0,0,0
Cn1nc(SCC(=O)O)sc1=S,0,70[fluorescence artefact?],0,0,0
O=C1c2ccccc2-c2onc3ccc(NCc4ccco4)c1c23,-,0,0,0,0
Cc1nn(CC(=O)NCc2cccc3ccccc23)c(=O)c2ccccc12,0,0,256.6[fluorescence artefact?],0,0
CCn1c(SCC(=O)Nc2ccc3c(c2)c2ccccc2n3CC)nnc1-c1cnccn1,-,74,0,0,0
CN(C)c1ccc(NC(=O)N2CCOCC2)cc1,0,0,0,64[fluorescence artefact?],0
CCOC(=O)C(C(C)=O)c1c(Br)c(O)c(O)c2c(C(=O)c3ccc(C)cc3)coc12 (stereo not given),0,0,0,71.6[fluorescence artefact?],0
CC1(C)Cc2nc3sc4c(SCC(=O)NCc5ccccc5)ncnc4c3cc2CO1,0,0,431[fluorescence artefact?],0,0
O=C(O)CCC(O)=C1S(=O)(=O)OCCOS1(=O)=O,-,-,-,-,0
Cc1ccc([C@@]2(C)CC/C(=N\N=C3/CC[C@](C)(c4ccc(C)c(C)c4)c4cc(C)c(C)cc43)c3cc(C)c(C)cc32)cc1C,-,-,-,-,0
CC1CC(C)(C)NCc2ccccc21 (stereo not given),0,0,0,88[fluorescence artefact?],0
CCNc1ccc2noc3c2c1C(=O)c1ccccc1-3,49,0,0,0,0
CSc1nc2ccccc2n1CC(=O)Nc1cc(C(F)(F)F)ccc1N1CCOCC1,0,0,0,0,0
Cn1c2ccccc2c2cc(C(=O)OCC(=O)N3CC(=O)Nc4ccccc43)sc21,0,0,670[fluorescence artefact?],0,0
COc1ccc(CN2C(=O)C(O)(CC(=O)c3ccc4c(c3)OCO4)c3ccccc32)cc1OC (stereo not given),0,0,0,0,75
O=C(O)CCNc1ccccc1C(=O)O,-,-,-,-,0
CCC1(C)Cc2c(sc3c2c(=O)n(C)c2nnc(SCc4ccc5c(c4)OCO5)n32)CO1 (stereo not given),0,87[fluorescence artefact?],0,69[fluorescence artefact?],0
O=c1oc2cc(N=Cc3ccc4c(c3)OCO4)ccc2c2ccccc12,-,-,-,-,0
N#CC(=C1N=c2ccccc2=N1)c1c(O)[nH]c2ccccc12,0,-,-,-,-
SMILES,FAK inh,ERa coact inh,ERa coact pot,ERb SRC1 inh,Smad3 inh
COC(=O)C1=C(C)NC(C)=C(C(=O)OC)C1c1cc2cc(C)ccc2[nH]c1=O,0,0,0,0,0
CCc1ncc(CO)n1Cc1cccc2ccccc12,-,-,-,-,0
c1ccc(-c2nc(N3CCN(c4ccccc4)CC3)nc(-n3ccnc3)n2)cc1,0,83[fluorescence artefact?],0,0,0
O=C(COc1ccc(Br)cc1)N1CCC(c2ccccc2)C1 (stereo not given),0,0,0,0,0
C=CCn1c(=N)c(C(=O)OCC)cc2c(=O)n3cc(C)ccc3nc21,-,0,0,0,0
CCn1c(=O)cc(OCC(=O)N2CCc3ccccc32)c2ccccc21,-,0,212[fluorescence artefact?],0,0
CCOC(=O)c1c(NC(=O)CSc2nnc(-c3ccco3)o2)sc(C(C)=O)c1C,0,0,0,0,0
CCCCN1CSC(=S)N(Cc2ccccc2)C1,-,-,-,-,0
CCc1ccc(CNC(=O)c2cc3c(C)nc4ccccc4c3o2)cc1,0,0,0,60.5[fluorescence artefact?],0
CN(C(=O)c1ccc2c(=O)n3c(nc2c1)CCCCC3)c1ccccc1,0,0,0,0,0
CN(C)Cc1ccc(C(C)(C)C)cc1-c1cc(C(C)(C)C)ccc1CN(C)C,-,-,-,-,0
COc1cc(C)c(S(=O)(=O)NCc2ccc3c(c2)OCO3)cc1C,0,66,0,0,0
CCNc1nc(NC(C)C)nc(Oc2ccc(/C=N/O)cc2)n1,0,0,0,0,0
Cn1c(SCC(=O)Nc2nc3ccccc3s2)nnc1-c1ccccc1,0,0,0,0,0
Cc1ccc(CCN2CC(C(=O)NCCN3CCCCCC3)CC2=O)cc1 (stereo not given),0,0,0,0,0
Nc1nc(N)c(N=Nc2ccc(C(=O)O)c(O)c2)c(N)n1,-,-,-,-,55
Cc1ccc(-c2nnc(SCC(=O)Nc3sc(C)c(C)c3C#N)n2C)cc1,0,0,248[fluorescence artefact?],0,0
COCCn1c(C)cc(C(=O)COC(=O)c2cc3c(s2)CCC3)c1C,0,76[fluorescence artefact?],0,66,0
NCc1ccc(C(=O)O)cc1,-,-,-,-,0
COc1cc(S(=O)(=O)NCc2ccc3c(c2)OCO3)ccc1Cl,0,0,0,0,0
O=[N+]([O-])c1ccc(NN=C2c3ccccc3Cc3ccccc32)c([N+](=O)[O-])c1,-,-,-,-,0
CC1=C(CC(=O)c2ccccc2)C(=O)c2ccccc2C1=O,0,-,-,-,-
Cn1c(C(=O)NCCCN2CCCCCC2)cc2c(=O)n(C)c3ccccc3c21,0,53[fluorescence artefact?],0,0,0
CCCn1cc(SCC(=O)NCc2ccc3c(c2)OCO3)c2ccccc21,0,0,0,0,0
O=C(CN(C(=O)CSc1nc2ccccc2o1)c1ccccc1)NC1CCCCC1,0,-,-,-,-
SMILES,FAK inh,ERa coact inh,ERa coact pot,ERb SRC1 inh,Smad3 inh
CCCNC(=O)CC1C(=O)N(Cc2ccccc2)C(C)c2nc3ccccc3n21 (stereo not given),0,0,0,0,0
COCCN(CCOC)S(=O)(=O)c1ccc(C(=O)Nc2nc(C)c(C(C)=O)s2)cc1,0,-,-,-,-
Cn1c(O)c(C(C#N)=C2N=c3ccccc3=N2)c2ccccc21,0,80[fluorescence artefact?],0,0,0
CCn1c(C(=O)N2CCCC(C(=O)NCCCc3ccccc3)C2)cc2sccc21 (stereo not given),0,0,0,80[fluorescence artefact?],0
Cc1nn(C)c(C)c1/C=N/N=C1\CCC2C3CCc4cc(O)ccc4C3CCC12C (stereo not given),0,-,-,-,-
COc1ccc(-c2nc3ccccc3o2)cc1NC(=O)c1ccc(Br)o1,0,0,257[fluorescence artefact?],0,0
Cc1ccc2nc(-c3cccc(NC(=O)c4ccc5c(c4)OCCO5)c3)oc2c1,0,68[fluorescence artefact?],0,0,0
C[C@@H](CCC(=O)O)C(=O)O,-,-,-,-,0
COc1cccc(-c2cc(C(=O)NCc3ccc(Cl)cc3)no2)c1,0,70[fluorescence artefact?],0,0,0
CSc1nnc(-c2ccc(NC(=O)CCc3ccccc3)cc2)n1C,0,0,0,0,0
Cc1cc(C)c(S(C)(=O)=O)c(Sc2ccc(Cl)cc2)n1,0,-,-,-,-
CC(=O)Nc1nc2c(c3c1c(=O)oc1ccccc13)CC(C)CC2 (stereo not given),0,0,227[fluorescence artefact?],0,0
O=C(Nc1nc(-c2ccc3c(c2)OCCO3)cs1)c1ccc(S(=O)(=O)N2CCCCC2)cc1,0,0,269[fluorescence artefact?],0,0
CC(C)c1ccc(/C=c2\sc3nc(-c4ccncc4)nn3c2=O)cc1,0,-,-,-,-
CCCn1c(=O)c(C(=O)Nc2ccccc2C(=O)OCC)c(O)c2ccccc21,-,0,0,0,0
Cc1cc2cc(CNC(=O)c3ccc(S(=O)(=O)N4CCCCC4)cc3)ccc2n1C,0,0,404[fluorescence artefact?],0,0
